The target of assay [1] is Serine/threonine-protein phosphatase PP1-alpha catalytic subunit (Homo sapiens) (UniProt P62136). Briefly: NVS_ENZ_hPPP1CA: NovaScreen (NVS) Enzymatic Assay for human Protein Phosphatase 1 Aatalytic subunit Alpha (PPP1CA) (AID 2283200). The method, boiled down:
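Chemicals were first screened in duplicate at 25 uM, and those passing threshold (e.g. 30% inhibition) were run as concentration series to 50 uM. Cell-free recombinant protein, 1.33 h read, fluorescent substrate/product mobility-shift detection, normalised to DMSO.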

For assay [2], the target named is human Phosphodiesterase 5 (PDE5), PDE5A (gene 8654) (UniProt O76074). The assay is described as follows: NVS_ENZ_hPDE5: NovaScreen (NVS) Enzymatic Assay for human Phosphodiesterase 5 (PDE5) (AID 2283194). The method, boiled down: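 Screening began in duplicate at 25 uM, with actives taken into concentration-response. Enzyme activity of recombinant PDE5 toward its substrate was measured at 1 h by fluorescence mobility-shift detection, relative to DMSO controls.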

The target in assay [3] is Tyrosine-protein phosphatase non-receptor type 12 (Homo sapiens) (UniProt Q05209). Briefly: NVS_ENZ_hPTPN12: NovaScreen (NVS) Enzymatic Assay for human Protein Tyrosine Phosphatase Non-receptor Type 12 (PTPN12) (AID 2283204). A digest of the protocol:
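Single-concentration duplicates (25 uM) preceded singleton concentration-response up to 50 uM for chemicals passing threshold. Cell-free recombinant PTPN12 activity was read 1.33 h after dosing via fluorescence after mobility-shift separation; loss of signal versus DMSO.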

For assay [4], the target named is human Protein Tyrosine Phosphatase Receptor Type B (PTPRB), PTPRB (gene 5787) (UniProt P23467). Briefly: NVS_ENZ_hPTPRB: NovaScreen (NVS) Enzymatic Assay for human Protein Tyrosine Phosphatase Receptor Type B (PTPRB) (AID 2283211). The method, boiled down: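 Recombinant human PTPRB with a fluorescent substrate, product separated by electrophoretic mobility shift; read 1 h after dosing. Primary screen in duplicate at 25 uM; actives then retested in concentration series; loss of signal versus DMSO.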

For assay [5], the target named is human Protein Tyrosine Phosphatase Receptor Type F (PTPRF), PTPRF (gene 5792) (UniProt P10586). Briefly: NVS_ENZ_hPTPRF: NovaScreen (NVS) Enzymatic Assay for human Protein Tyrosine Phosphatase Receptor Type F (PTPRF) (AID 2283213). The method, boiled down:
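Cell-free fluorescence enzyme assay with recombinant protein and substrate; product separated by electrophoretic mobility shift. Read 1 h after dosing, single 25 uM duplicate screen, then concentration-response up to 50 uM; loss of signal vs DMSO.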

For assay [6], the target named is human Protein Tyrosine Phosphatase Non-receptor Type 2 (PTPN2), PTPN2 (gene 5771) (UniProt P17706). The assay is described as follows: NVS_ENZ_hPTPN2: NovaScreen (NVS) Enzymatic Assay for human Protein Tyrosine Phosphatase Non-receptor Type 2 (PTPN2) (AID 2283207). A digest of the protocol: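 Activity measured as fluorescence after mobility-shift separation of substrate and product, 1 h after compound. Duplicate single-point 25 uM primary testing, concentration series for actives; inhibition scored as signal loss relative to DMSO baseline.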

Assay [7] has as its target human Rho Associated Coiled-coil Containing Protein Kinase 1 (ROCK1), ROCK1 (gene 6093) (UniProt Q13464). The assay is described as follows: NVS_ENZ_hROCK1: NovaScreen (NVS) Enzymatic Assay for human Rho Associated Coiled-coil Containing Protein Kinase 1 (ROCK1) (AID 2283214). A digest of the protocol: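 Compounds first run in duplicate at 25 uM against recombinant human ROCK1, then followed in concentration series. Kinase activity was read 1 h post-dosing by fluorescence with mobility-shift separation, as signal loss relative to DMSO.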

Assay [8] concerns the target human Raf-1 Proto-Oncogene, serine/threonine Kinase (RAF1), RAF1 (gene 5894) (UniProt P04049). Briefly: NVS_ENZ_hRAF1: NovaScreen (NVS) Enzymatic Assay for human Raf-1 Proto-Oncogene, serine/threonine Kinase (RAF1) (AID 2283216). The method, boiled down:
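Single-point screening at 25 uM (duplicate), followed by singleton concentration-response to 50 uM maximum for chemicals exceeding threshold. Enzyme activity from fluorescent substrate-product mobility-shift separation after 1 h, relative to DMSO.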

Assay [9] deals with human Protein Tyrosine Phosphatase Non-receptor Type 1 (PTPN1), PTPN1 (gene 5770) (UniProt P18031). The assay is described as follows: NVS_ENZ_hPTPN1: NovaScreen (NVS) Enzymatic Assay for human Protein Tyrosine Phosphatase Non-receptor Type 1 (PTPN1) (AID 2283201). The method, boiled down:
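Chemicals were first tested in duplicate at 25 uM, and those passing threshold went on to singleton concentration series topping at 50 uM. Recombinant enzyme, specific substrate, product separated by mobility shift, fluorescence read at 1.33 h; activity loss relative to DMSO.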

Assay [10] has as its target Tyrosine-protein phosphatase non-receptor type 14 (Homo sapiens) (UniProt Q15678). The assay is described as follows: NVS_ENZ_hPTPN14: NovaScreen (NVS) Enzymatic Assay for human Protein Tyrosine Phosphatase Non-receptor Type 14 (PTPN14) (AID 2283206). The method, boiled down:
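Fluorescent substrate turnover by recombinant human PTPN14 was measured 0.5 h after compound addition, with substrate and product separated by mobility shift. Single-point screening at 25 uM, then concentration-response up to 50 uM for chemicals meeting threshold (e.g., 30% inhibition).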

Assay [11] addresses Tyrosine-protein phosphatase non-receptor type 11 (Homo sapiens) (UniProt Q06124). Briefly: NVS_ENZ_hPTPN11: NovaScreen (NVS) Enzymatic Assay for human Protein Tyrosine Phosphatase Non-receptor Type 11 (PTPN11) (AID 2283202). The method, boiled down: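 Compounds first tested in duplicate at 25 uM; those reaching ~30% inhibition rerun in singleton concentration-response, top 50 uM. Phosphatase activity measured after 0.5 h by fluorescence with mobility-shift separation, relative to DMSO.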

The target in assay [12] is human Phosphoinositide 3-kinase alpha (PI3Ka), PIK3CA (gene 5290) (UniProt P42336). The assay is described as follows: NVS_ENZ_hPI3Ka: NovaScreen (NVS) Enzymatic Assay for human Phosphoinositide 3-kinase alpha (PI3Ka) (AID 2283196). A digest of the protocol:
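Chemicals were first screened at 25 uM in duplicate, then hits were run as concentration series up to 50 uM. Enzyme activity was measured by fluorescence after mobility-shift separation, with loss of signal relative to DMSO taken as activity.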

For assay [13], the target named is human Sirtuin 2 (SIRT2), SIRT2 (gene 22933) (UniProt Q8IXJ6). Briefly: NVS_ENZ_hSIRT2: NovaScreen (NVS) Enzymatic Assay for human Sirtuin 2 (SIRT2) (AID 2283217). A digest of the protocol: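 Single-point duplicate screen at 25 uM, then concentration-response (max 50 uM) for chemicals passing threshold. Enzyme activity of recombinant human SIRT2 measured after 1 hr by fluorescence with mobility-shift separation of product; DMSO baseline.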

Each structure is given as a SMILES string. Records with an inconclusive call do not appear. Activity calls are given as the source filed them. The calls were made as follows: active = hit-call score of the fitted dose curve at least 0.9, where 1 is the maximum; inconclusive = response in the unintended direction; inactive = score below 0.9.

Sequence of human Protein Tyrosine Phosphatase Receptor Type F (PTPRF), PTPRF (gene 5792) (P10586 whole entry, looked up): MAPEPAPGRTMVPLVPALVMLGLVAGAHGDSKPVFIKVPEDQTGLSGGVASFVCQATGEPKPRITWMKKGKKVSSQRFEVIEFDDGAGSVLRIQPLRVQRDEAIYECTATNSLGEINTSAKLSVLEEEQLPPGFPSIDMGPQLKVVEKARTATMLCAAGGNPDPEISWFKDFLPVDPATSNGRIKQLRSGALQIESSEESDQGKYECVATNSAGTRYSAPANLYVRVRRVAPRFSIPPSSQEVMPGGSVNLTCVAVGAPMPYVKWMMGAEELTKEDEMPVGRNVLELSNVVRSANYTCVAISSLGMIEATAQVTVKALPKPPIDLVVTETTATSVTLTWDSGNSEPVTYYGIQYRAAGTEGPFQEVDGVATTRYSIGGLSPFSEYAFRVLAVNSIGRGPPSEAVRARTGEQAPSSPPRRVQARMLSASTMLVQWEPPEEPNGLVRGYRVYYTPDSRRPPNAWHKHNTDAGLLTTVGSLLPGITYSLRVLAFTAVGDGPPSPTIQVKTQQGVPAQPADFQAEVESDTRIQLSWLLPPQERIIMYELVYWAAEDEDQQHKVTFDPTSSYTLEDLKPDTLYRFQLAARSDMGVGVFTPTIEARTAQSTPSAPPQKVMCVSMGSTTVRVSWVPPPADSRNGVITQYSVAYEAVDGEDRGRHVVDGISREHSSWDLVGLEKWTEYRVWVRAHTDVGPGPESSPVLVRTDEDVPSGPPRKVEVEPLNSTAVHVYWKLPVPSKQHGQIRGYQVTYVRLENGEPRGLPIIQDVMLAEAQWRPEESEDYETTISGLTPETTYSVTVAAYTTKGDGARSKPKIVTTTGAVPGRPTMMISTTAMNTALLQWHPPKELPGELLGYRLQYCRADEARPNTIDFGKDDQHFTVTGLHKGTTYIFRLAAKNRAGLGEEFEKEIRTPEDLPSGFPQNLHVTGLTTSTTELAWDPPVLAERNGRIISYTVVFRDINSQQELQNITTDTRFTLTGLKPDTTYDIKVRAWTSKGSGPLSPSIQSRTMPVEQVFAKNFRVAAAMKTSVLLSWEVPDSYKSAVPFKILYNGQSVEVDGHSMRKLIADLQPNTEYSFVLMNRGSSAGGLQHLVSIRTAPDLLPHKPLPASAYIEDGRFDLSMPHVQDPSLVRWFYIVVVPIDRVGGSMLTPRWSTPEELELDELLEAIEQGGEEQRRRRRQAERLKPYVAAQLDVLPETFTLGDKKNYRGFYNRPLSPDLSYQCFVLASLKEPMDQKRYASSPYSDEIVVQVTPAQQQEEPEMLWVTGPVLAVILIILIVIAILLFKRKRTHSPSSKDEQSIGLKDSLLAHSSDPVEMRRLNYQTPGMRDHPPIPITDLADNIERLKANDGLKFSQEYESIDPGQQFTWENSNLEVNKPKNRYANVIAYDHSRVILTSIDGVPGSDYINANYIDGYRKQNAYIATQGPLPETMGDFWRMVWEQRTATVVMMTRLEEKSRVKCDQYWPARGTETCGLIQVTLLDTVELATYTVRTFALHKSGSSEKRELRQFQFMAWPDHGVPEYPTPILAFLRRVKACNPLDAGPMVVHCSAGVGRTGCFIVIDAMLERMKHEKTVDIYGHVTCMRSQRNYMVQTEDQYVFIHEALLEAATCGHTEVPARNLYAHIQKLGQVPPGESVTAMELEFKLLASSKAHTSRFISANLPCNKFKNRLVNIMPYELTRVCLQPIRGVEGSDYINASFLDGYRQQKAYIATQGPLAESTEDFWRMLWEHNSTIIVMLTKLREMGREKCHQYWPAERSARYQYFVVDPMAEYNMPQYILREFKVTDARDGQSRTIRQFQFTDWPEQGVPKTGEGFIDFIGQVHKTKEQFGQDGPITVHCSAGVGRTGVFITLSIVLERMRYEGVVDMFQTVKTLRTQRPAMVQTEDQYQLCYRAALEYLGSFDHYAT
Sequence of human Protein Tyrosine Phosphatase Non-receptor Type 2 (PTPN2), PTPN2 (gene 5771) (P17706 whole entry, looked up): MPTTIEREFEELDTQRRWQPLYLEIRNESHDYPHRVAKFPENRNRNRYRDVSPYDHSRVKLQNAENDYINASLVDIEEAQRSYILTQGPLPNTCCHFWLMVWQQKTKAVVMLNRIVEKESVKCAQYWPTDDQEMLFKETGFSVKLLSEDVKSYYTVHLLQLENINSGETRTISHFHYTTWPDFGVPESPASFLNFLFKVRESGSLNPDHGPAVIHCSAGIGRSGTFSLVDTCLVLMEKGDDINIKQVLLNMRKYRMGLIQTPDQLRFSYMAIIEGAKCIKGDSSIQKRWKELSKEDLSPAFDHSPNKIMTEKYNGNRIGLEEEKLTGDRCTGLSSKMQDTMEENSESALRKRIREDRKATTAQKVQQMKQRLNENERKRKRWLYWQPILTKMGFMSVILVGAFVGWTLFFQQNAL
Sequence of Serine/threonine-protein phosphatase PP1-alpha catalytic subunit (Homo sapiens) (P62136 whole entry, looked up): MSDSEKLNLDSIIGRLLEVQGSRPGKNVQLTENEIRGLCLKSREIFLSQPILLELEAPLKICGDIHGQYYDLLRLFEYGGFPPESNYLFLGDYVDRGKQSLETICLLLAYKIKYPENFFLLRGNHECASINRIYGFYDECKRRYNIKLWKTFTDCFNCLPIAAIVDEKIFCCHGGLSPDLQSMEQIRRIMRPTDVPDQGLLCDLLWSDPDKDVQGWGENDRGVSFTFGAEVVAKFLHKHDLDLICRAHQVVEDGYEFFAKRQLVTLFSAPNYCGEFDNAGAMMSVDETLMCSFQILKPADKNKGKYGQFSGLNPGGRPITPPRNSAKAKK
Sequence of human Raf-1 Proto-Oncogene, serine/threonine Kinase (RAF1), RAF1 (gene 5894) (P04049 whole entry, looked up): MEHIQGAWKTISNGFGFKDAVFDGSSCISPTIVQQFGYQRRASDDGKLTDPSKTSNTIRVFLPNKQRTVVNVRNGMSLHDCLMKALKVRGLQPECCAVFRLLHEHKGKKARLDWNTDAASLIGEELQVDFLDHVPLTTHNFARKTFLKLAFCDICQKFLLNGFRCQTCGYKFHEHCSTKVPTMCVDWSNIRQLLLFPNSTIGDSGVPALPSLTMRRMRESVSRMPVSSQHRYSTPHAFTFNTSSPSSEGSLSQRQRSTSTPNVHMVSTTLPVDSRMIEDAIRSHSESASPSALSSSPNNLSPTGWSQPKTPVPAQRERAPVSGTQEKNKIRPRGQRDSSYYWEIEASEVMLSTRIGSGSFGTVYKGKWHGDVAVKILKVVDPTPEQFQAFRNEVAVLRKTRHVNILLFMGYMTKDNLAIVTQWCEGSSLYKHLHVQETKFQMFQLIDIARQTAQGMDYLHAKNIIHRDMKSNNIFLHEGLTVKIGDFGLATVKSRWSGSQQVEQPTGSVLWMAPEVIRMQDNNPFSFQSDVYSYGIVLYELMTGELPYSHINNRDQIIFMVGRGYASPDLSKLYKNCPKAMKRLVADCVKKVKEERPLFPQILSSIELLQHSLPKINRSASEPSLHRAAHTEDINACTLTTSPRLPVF
Sequence of Tyrosine-protein phosphatase non-receptor type 14 (Homo sapiens) (Q15678 whole entry, looked up): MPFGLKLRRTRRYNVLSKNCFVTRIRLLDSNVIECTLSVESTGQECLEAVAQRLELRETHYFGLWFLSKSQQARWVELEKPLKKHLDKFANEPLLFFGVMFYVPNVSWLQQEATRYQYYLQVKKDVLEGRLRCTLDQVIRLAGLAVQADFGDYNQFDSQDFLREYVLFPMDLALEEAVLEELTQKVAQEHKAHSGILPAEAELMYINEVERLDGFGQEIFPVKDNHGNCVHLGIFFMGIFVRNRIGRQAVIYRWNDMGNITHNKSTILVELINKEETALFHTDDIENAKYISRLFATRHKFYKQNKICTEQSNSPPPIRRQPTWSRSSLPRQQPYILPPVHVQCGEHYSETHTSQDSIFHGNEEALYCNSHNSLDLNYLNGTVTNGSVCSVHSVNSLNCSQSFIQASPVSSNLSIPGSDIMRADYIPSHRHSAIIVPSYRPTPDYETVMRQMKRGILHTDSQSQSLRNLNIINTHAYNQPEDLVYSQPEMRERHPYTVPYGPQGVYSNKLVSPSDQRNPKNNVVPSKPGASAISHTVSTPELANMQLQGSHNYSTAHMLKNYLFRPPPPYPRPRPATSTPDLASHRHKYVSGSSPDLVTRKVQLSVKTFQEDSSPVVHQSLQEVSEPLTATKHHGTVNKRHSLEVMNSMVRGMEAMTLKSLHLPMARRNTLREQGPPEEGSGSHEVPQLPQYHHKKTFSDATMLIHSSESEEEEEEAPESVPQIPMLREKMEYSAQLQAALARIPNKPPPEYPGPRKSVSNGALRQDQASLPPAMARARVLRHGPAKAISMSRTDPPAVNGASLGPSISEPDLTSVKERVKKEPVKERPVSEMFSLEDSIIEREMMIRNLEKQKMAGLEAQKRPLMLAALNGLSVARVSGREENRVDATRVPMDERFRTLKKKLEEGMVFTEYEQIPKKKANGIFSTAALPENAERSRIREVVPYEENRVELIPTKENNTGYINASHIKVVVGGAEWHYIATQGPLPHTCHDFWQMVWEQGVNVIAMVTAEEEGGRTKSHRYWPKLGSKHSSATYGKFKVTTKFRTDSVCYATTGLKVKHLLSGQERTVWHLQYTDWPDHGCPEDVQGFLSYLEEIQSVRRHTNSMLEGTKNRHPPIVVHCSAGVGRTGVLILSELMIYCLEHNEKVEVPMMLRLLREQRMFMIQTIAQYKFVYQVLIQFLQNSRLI
Sequence of human Protein Tyrosine Phosphatase Non-receptor Type 1 (PTPN1), PTPN1 (gene 5770) (P18031 whole entry, looked up): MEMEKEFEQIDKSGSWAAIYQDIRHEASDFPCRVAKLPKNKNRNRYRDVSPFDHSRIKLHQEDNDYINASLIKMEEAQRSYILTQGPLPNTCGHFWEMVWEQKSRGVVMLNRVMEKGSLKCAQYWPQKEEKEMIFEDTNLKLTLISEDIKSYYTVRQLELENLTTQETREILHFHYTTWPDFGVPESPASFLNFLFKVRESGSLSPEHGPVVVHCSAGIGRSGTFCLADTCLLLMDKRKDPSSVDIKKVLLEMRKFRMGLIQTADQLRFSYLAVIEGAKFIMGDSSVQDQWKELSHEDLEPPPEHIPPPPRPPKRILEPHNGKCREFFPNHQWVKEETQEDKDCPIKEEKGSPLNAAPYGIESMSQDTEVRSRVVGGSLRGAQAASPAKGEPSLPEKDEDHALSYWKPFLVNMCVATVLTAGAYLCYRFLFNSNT

In the case of `CCNC(=O)NC(=O)C(C#N)=NOC`, the result in assay [1] was inactive.

With `Cc1cnc(C2=NC(C)(C(C)C)C(=O)N2)c(C(=O)O)c1` (configuration not stated), the call in assay [2] was inactive.

With `CC(C)=CC1C(C(=O)OCc2coc(Cc3ccccc3)c2)C1(C)C` (configuration not stated), in assay [3], the compound was classed as inactive.

For `N#Cc1c(Cl)cccc1Cl`, the call in assay [4] and in [5] was inactive.

With `CCOC(=O)C(C)OC(=O)c1cc(Oc2ccc(C(F)(F)F)cc2Cl)ccc1[N+](=O)[O-]` (configuration not stated), the compound was called inactive in assay [6], in [7] and in assay [8].

Turning to `COC(=O)c1c(C(F)F)nc(C(F)(F)F)c(C2=NCCS2)c1CC(C)C`, the compound was classed as inactive in [8].

Consider `CC(C)NC(=O)N1CC(=O)N(c2cc(Cl)cc(Cl)c2)C1=O`, for which the result in assay [1] was inactive.

Take `Cc1nc(N(C)C)nc(OC(=O)N(C)C)c1C`: the result in assay [2] was inactive.

Consider `O=c1n(Cl)c(=O)n(Cl)c(=O)n1Cl`, for which the compound was classed as inactive in [4].

With `CC(C)Nc1nc(Cl)nc(NC(C)C)n1`, the outcome in [2] was inactive.

Take `CC(C)N1C(=O)N(c2ccccc2)CSC1=NC(C)(C)C`: the result in assay [9] was inactive.

Turning to `CN/C(=N\[N+](=O)[O-])NCc1cnc(Cl)s1`, the compound was called inactive in assay [6] and in assay [8].

Regarding `CCOP(=O)(OCC)Oc1nc(Cl)c(Cl)cc1Cl`, the compound was called inactive in assay [2] and in [10].

In the case of `CCC(C)n1c(=O)[nH]c(C)c(Br)c1=O` (configuration not stated), the call in assay [5] was inactive.

On to `CC(C)N1C(=O)c2ccccc2NS1(=O)=O`, for which the result in assay [11] was inactive.

With `O=C(O)c1c(Cl)ccc2cc(Cl)cnc12`, the outcome in assay [12] was inactive.

For the compound `COP(=S)(OC)SCn1nnc2ccccc2c1=O`, in [2], the AC50 was 4.85 µM (active). The compound was classed as inactive in assay [10], in [5] and in [8].

With `Nc1cnn(-c2ccccc2)c(=O)c1Cl`, the compound was called inactive in assay [9].

In the case of `CC1(C)C(C=C(Cl)Cl)C1C(=O)OC(C#N)c1cccc(Oc2ccccc2)c1` (configuration not stated), in assay [8], the compound was called inactive.

With `CS(=O)(=O)c1ccc(C(=O)C2C(=O)CCCC2=O)c([N+](=O)[O-])c1`, the compound was classed as inactive in [8].

Regarding `COP(=S)(OC)Oc1ccc([N+](=O)[O-])c(C)c1`, the outcome in assay [10] was inactive. The half-maximal activity concentration (AC50) in assay [13] was 12.1 µM (active).

As to `O=P(O)(O)CCCl`, the half-maximal activity concentration (AC50) in assay [1] was 9.89 µM (active).

As for `CCN(CC)C(=O)C(C)Oc1cccc2ccccc12` (configuration not stated), in assay [6], the result was inactive.

Values taken from PubChem BioAssay (EPA / NIEHS).
